The antibiotic and cytotoxicity screens of Wong et al. (2023)
Screen size: about 39,000 compounds; about 3,300 (8.5%) were called active. The entries come from a sample that favours actives as a whole.

Each molecule was assayed on HepG2 (assay: cytotoxicity call (relative viability < 0.9)). Settings: 10 µM.

Row | SMILES | cytotoxicity call
1 | C[C@@H](O)CNC(=O)C(=O)NC(C)(C)C | inactive
2 | C[C@H](CO)N1C[C@H](C)[C@@H](CN(C)Cc2ccc(Cl)c(Cl)c2)Oc2ccc(NC(=O)CCCCCC(=O)Nc3ccccc3N)cc2CC1=O | inactive
3 | C[C@@H]1CN([C@@H](C)CO)C(=O)c2cc(NS(=O)(=O)c3cn(C)cn3)ccc2O[C@@H]1CN(C)S(=O)(=O)c1ccc(Cl)cc1 | inactive
4 | COc1ccc2c(c1)/C(=N\O)C(=O)N2 | inactive
5 | C[C@@H]1CN([C@@H](C)CO)C(=O)c2cc(NC(=O)C3CC3)ccc2O[C@@H]1CN(C)C(=O)Nc1ccc2c(c1)OCO2 | inactive
6 | CN(C)CCCNC(=O)C[C@@H]1CC[C@@H]2[C@@H](COc3ccc(NC(=O)c4ccccc4F)cc3C(=O)N2C)O1 | inactive
7 | C[C@@H]1CN([C@H](C)CO)C(=O)c2cc(NS(C)(=O)=O)ccc2O[C@@H]1CN(C)C(=O)Nc1ccc2c(c1)OCO2 | inactive
8 | C[C@@H]1CN([C@H](C)CO)C(=O)Cc2cc(NS(=O)(=O)c3ccc(F)cc3)ccc2O[C@H]1CN(C)S(=O)(=O)c1ccc(F)cc1 | inactive
9 | O=C1O[C@H](c2ccccc2)[C@H](c2ccccc2)N2[C@H]1[C@@H](C(=O)O)[C@]1(C(=O)Nc3ccc(C#CC4=CCCCC4)cc31)[C@H]2c1ccc(O)cc1 | inactive
10 | Cc1ccc(S(=O)(=O)N(C)C[C@@H]2OCCCC[C@H](C)Oc3ccc(NC(=O)NC4CCCCC4)cc3C(=O)N([C@@H](C)CO)C[C@@H]2C)cc1 | inactive
11 | C=CC[C@H](CC(=O)NCCO)C(=O)NC[C@@H](OC(=O)[C@@H](CC=C)CC(=O)OC(C)(C)C)c1ccccc1 | inactive
12 | C[C@@H]1CCCCO[C@@H](CN(C)S(=O)(=O)c2ccc(F)cc2)[C@H](C)CN([C@H](C)CO)C(=O)c2cc(NC(=O)Cc3ccccc3)ccc2O1 | inactive
13 | C[C@H]1CN([C@@H](C)CO)C(=O)c2cc(NS(=O)(=O)c3ccc(F)cc3)ccc2O[C@@H]1CN(C)CC1CC1 | inactive
14 | O=C(C[C@H]1C=C[C@@H](NC(=O)c2ccc(F)cc2)[C@H](CO)O1)NCc1ccncn1 | inactive
15 | C[C@H](CO)N1C[C@H](C)[C@@H](CN(C)C(=O)CN(C)C)Oc2cc(C#Cc3ccccc3)ccc2S1(=O)=O | active
16 | C[C@@H]1CCCCO[C@@H](CN(C)Cc2ccc(Cl)c(Cl)c2)[C@@H](C)CN([C@@H](C)CO)C(=O)c2cc(NS(=O)(=O)c3cccs3)ccc2O1 | active
17 | O=C(NCCO[N+](=O)[O-])c1cccnc1 [listing 1 of 2 here] | inactive
18 | NC[C@H](O)c1ccc(O)c(O)c1 | active
19 | C[C@H]1CN([C@@H](C)CO)C(=O)CCCn2cc(nn2)CO[C@H]1CN(C)Cc1ccc2c(c1)OCCN2C | inactive
20 | C[C@@H]1CCCCO[C@H](CN(C)C(=O)Cc2ccccc2)[C@@H](C)CN([C@H](C)CO)C(=O)c2cc(NS(=O)(=O)c3ccc(F)cc3)ccc2O1 | inactive
21 | COc1ccc(COC[C@]23N=C4SCc5ccccc5CN4[C@H](c4ccccc4O2)[C@H]3CO[Si](C)(C)C(C)(C)C)cc1 | inactive

Row | SMILES | cytotoxicity call
22 | O=C(C[C@@H]1CC[C@H]2[C@@H](COC[C@H](O)CN2C(=O)Nc2ccc(C(F)(F)F)cc2)O1)NCCc1ccncc1 | inactive
23 | CCOC(=O)c1ccc(NC(=S)N[C@@H](NC(=O)c2ccc(Br)cc2)C(Cl)(Cl)Cl)cc1 | inactive
24 | C[C@H](O)C#Cc1cnc2c(c1)C(=O)N([C@@H](C)CO)C[C@H](C)[C@H](CN(C)C(=O)Nc1ccc(C(F)(F)F)cc1)O2 | inactive
25 | C[C@@H]1CN([C@@H](C)CO)S(=O)(=O)c2ccc(C#CCC3CCCC3)cc2O[C@@H]1CN(C)C(=O)CN(C)C | active
26 | Cc1ccc(NC(=O)Nc2cc(C(F)(F)F)ccc2F)cc1Nc1ccc2c(c1)NC(=O)/C2=C\c1ccc[nH]1 | active
27 | C[C@H]1CN([C@@H](C)CO)C(=O)CCCn2cc(nn2)CO[C@@H]1CN(C)C(=O)Nc1cccc2ccccc12 | inactive
28 | C[C@H](CO)N1C[C@H](C)[C@@H](CN(C)S(=O)(=O)c2ccc3ccccc3c2)OCc2cnnn2CCCC1=O | inactive
29 | O=C(C[C@@H]1C[C@@H]2c3cc(NC(=O)NC4CCCC4)ccc3O[C@@H]2[C@H](CO)O1)NCc1ccc(-c2ccccc2)cc1 | inactive
30 | O=C(CS)NCCCCCCNC(=O)[C@@H]1C[C@@H]2C(=O)N[C@@H](Cc3ccccc3)C(=O)N2[C@@H]1c1ccc(O)cc1 | inactive
31 | COc1ccc([Si](C)(C)[C@@H]2[C@@H](CC(=O)N3Cc4ccccc4C[C@H]3CO)O[C@]3(C(=O)N(Cc4cccc(N5CCC5=O)c4)c4ccccc43)[C@H]2C)cc1 | inactive
32 | CC(C)NC(=O)N(C)C[C@H]1Oc2c(NS(=O)(=O)c3ccccc3)cccc2C(=O)N([C@H](C)CO)C[C@@H]1C | inactive
33 | c1nc2c(c(N3CCOCC3)n1)CCNCC2 | inactive
34 | C[C@H](CO)N1C[C@H](C)[C@@H](CN(C)S(=O)(=O)c2cn(C)cn2)Oc2ccc(NC(=O)c3ccncc3)cc2C1=O | inactive
35 | O=C(C[C@@H]1C[C@@H]2c3cc(NC(=O)c4ccc5c(c4)OCO5)ccc3O[C@@H]2[C@H](CO)O1)NCc1cccnc1 | inactive
36 | COc1ccc(S(=O)(=O)N2C[C@@H](O)COC[C@@H]3O[C@H](CC(=O)NCc4ccc(Cl)c(Cl)c4)CC[C@H]32)cc1 | inactive
37 | O=C(O)c1ccc(-c2ccccc2)cc1 | inactive
38 | COc1ccc(S(=O)(=O)N(C)C[C@@H]2Oc3c(NC(=O)C4CC4)cccc3C(=O)N([C@H](C)CO)C[C@H]2C)cc1 | inactive
39 | CC(C)(O)c1ccccc1CCC(SCC1(CC(=O)[O-])CC1)c1cccc(C=Cc2ccc3ccc(Cl)cc3n2)c1.[Na+] (centres undefined) | inactive
40 | COc1ccc(NC(=O)Nc2ccc3c(c2)CC(=O)N([C@@H](C)CO)C[C@@H](C)[C@H](CN(C)C(=O)Nc2cccc4ccccc24)O3)cc1 | inactive
41 | N[C@@H](Cn1ccnc1)c1ccccc1 | inactive
42 | C[C@@H]1CN([C@H](C)CO)C(=O)c2cc(NC(=O)CCCCCC(=O)Nc3ccccc3N)ccc2O[C@@H]1CN(C)Cc1ccc(Cl)c(Cl)c1 | inactive

Row | SMILES | cytotoxicity call
43 | COCC(=O)Nc1ccc2c(c1)C(=O)N(C)C[C@H](OC)[C@H](C)CN(C(=O)Cc1cccnc1)[C@@H](C)CO2 | inactive
44 | O=C(NCCO[N+](=O)[O-])c1cccnc1 [listing 2 of 2 here] | active
45 | Cc1ccc(S(=O)(=O)Nc2ccc3c(c2)C(=O)N([C@H](C)CO)C[C@@H](C)[C@@H](CN(C)Cc2ccc(Cl)c(Cl)c2)O3)cc1 | active
46 | COc1cc(C=CC(N)=O)cc(OC)c1OC | active
47 | CCCCCCCCCCCCCCCCCCCCCCCCCCCCO | inactive
48 | Cc1noc(C)c1NC(=O)N(C)C[C@@H]1Oc2ccc(NC(=O)c3ccncc3)cc2C(=O)N([C@@H](C)CO)C[C@H]1C | inactive
49 | CC(C)NC(=O)Nc1ccc2c(c1)CC(=O)N([C@@H](C)CO)C[C@@H](C)[C@@H](CN(C)Cc1ccc(-c3ccccc3)cc1)O2 | inactive
50 | C[C@H](CO)N1C[C@H](C)[C@@H](CN(C)CC2CCCCC2)Oc2ccc(NC(=O)Cc3cn(C)c4ccccc34)cc2C1=O | inactive
51 | C[C@@H]1CN([C@@H](C)CO)C(=O)c2ccccc2-c2ccccc2CO[C@@H]1CN(C)C(=O)Nc1ccc(-c2ccccc2)cc1 | inactive
52 | C[C@@H]1CN([C@@H](C)CO)S(=O)(=O)c2ccc(C#CC3(O)CCCC3)cc2O[C@H]1CN(C)C(=O)Cc1ccncc1 | inactive
53 | O=C(C[C@@H]1CC=CCC[C@@H](Cc2ccc(F)cc2)C(=O)OC[C@H](Cc2c[nH]c3ccccc23)NC1=O)N[C@H](CO)Cc1ccccc1 | active
54 | C[C@H](CO)N1C[C@H](C)[C@H](CN(C)S(=O)(=O)c2cccs2)Oc2ncc(C#Cc3ccccc3)cc2C1=O | inactive
55 | C[C@@H]1CN([C@H](C)CO)C(=O)Cc2cc(NC(=O)CCN3CCOCC3)ccc2O[C@H]1CN(C)S(=O)(=O)c1ccccc1 | inactive
56 | Cc1noc(C)c1NC(=O)Nc1ccc2c(c1)C(=O)N([C@H](C)CO)C[C@H](C)[C@@H](CN(C)C(=O)Nc1ccc(C(F)(F)F)cc1)O2 | inactive
57 | [N-]=[N+]=NCc1ccccc1C[C@@]1(C(=O)N2CCCCC2)N=C(c2ccc(OCCCO)cc2)O[C@@H]1c1ccccc1 | inactive
58 | C[C@@H]1CN([C@@H](C)CO)C(=O)c2cc(NC(=O)Nc3ccccc3)ccc2O[C@@H]1CN(C)Cc1ccc(C(F)(F)F)cc1 | active
59 | CC(C)(C)c1ccc(-c2nc3ccccc3s2)cc1 | inactive
60 | C[C@H]1CN([C@@H](C)CO)C(=O)c2cccc(NC(=O)c3nc4ccccc4s3)c2O[C@H]1CN(C)C(=O)Nc1ccc(F)cc1 | inactive
61 | C[C@H](CO)N1C[C@H](C)[C@H](CN(C)C(=O)NC2CCCCC2)OCc2ccccc2-c2c(n(C)c3ccccc23)C1=O | active
62 | C[C@@H]1CCCCO[C@@H](CN(C)C(=O)Nc2ccc3c(c2)OCO3)[C@@H](C)CN([C@H](C)CO)C(=O)c2cc(NS(=O)(=O)c3ccc(F)cc3)ccc2O1 | inactive
63 | C[C@@H]1CN([C@H](C)CO)C(=O)c2cccc(NS(=O)(=O)c3ccc(F)cc3)c2O[C@@H]1CN(C)S(C)(=O)=O | inactive
